Assay outcomes from PubChem.
ELG1 repair inh – blocks ELG1-dependent DNA repair in HEK293T cells. AID 504467. Potency, µM (doses to about 46.1 µM), hits mostly inhibitors. 2.3% of 330,000 active. HEK293T ELG1-luciferase reporter, luminescence, 16 h; DNA damage induced by 5-fluorouridine; also: nearly all actives have a fitted effect of over 55% in size
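Reporter activity after DNA damage by 5-fluorouridine is monitored. Compound-treated cells incubate 16 hr at 37 °C, then ONE-Glo is added for 30 min before luminescence reading.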
ELG1 genotoxic – genotoxicity induction in ELG1-luciferase HEK293T cells | 1.3% of 330,000 active | HEK293T ELG1-luciferase reporter, luminescence, 16 h | Potency, µM (top dose mostly 46 µM), most hits filed as activators; also: nearly all actives have a fitted effect of over 60% in size
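Step 1: seed 2,000 HEK293T ELG1-luciferase cells per well. Step 2: add compound or DMSO, incubate 16 hr at 37 °C. Step 3: ONE-Glo, 30 min at room temperature, read luminescence.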
NPC1 promoter act – NPC1 promoter activation; Potency, µM (top dose mostly 9.22 µM), actives largely listed as activators; Huh7 NPC1 promoter luciferase reporter, 24 h; 2.4% of 320,000 active; also: nearly all actives have a fitted effect of over 60% in size
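Stably transfected Huh7 (NPC1 promoter→luciferase), 1500 cells/well in Opti-MEM + 10% FBS, 2 h settle, then compound 24 h at 37 °C. Luminescence after 10 min with Amplite reagent.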
Rab9 prom act – activators of Rab9 promoter; 2.8% of 320,000 active; Huh7 Rab9 promoter-luciferase reporter, luminescence, 24 h; Potency, µM (top dose mostly 9.22 µM), most hits filed as activators; also: nearly all actives have a fitted effect of over 60% in size
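Steps: seed 1500 Huh7 Rab9-luc cells per well, rest 2 h at 37 °C; add compound in DMSO; incubate 24 h; add luciferase reagent, 10 min ambient; read luminescence.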
SMN2 splice enh – enhancers of SMN2 splice variant expression; HEK293 SMN2-luciferase splicing reporter, luminescence, 30-36 h; Potency, µM (top dose mostly 46.1 µM), most hits filed as activators; 2.8% of 210,000 active; also: nearly all actives have a fitted effect of over 55% in size
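qHTS luciferase splicing reporter: luminescence rises when SMN2 exon 7 is included in transfected HEK293 cells. Compound exposure lasted 30-36 h at 37C, with 4.5 mM final sodium butyrate as control, followed by a ONE-Glo read.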
FLuc counter – counter-screen for miR-21 project: firefly luciferase inhibitors or activators; 6.9% of 360,000 active; purified FLuc, Km substrates, luminescence inhibition; Potency, µM (series often up to 57.5 µM), actives largely listed as inhibitors; also: nearly all actives have a fitted effect of over 55% in size
Target sequence (P08659 whole entry, looked up): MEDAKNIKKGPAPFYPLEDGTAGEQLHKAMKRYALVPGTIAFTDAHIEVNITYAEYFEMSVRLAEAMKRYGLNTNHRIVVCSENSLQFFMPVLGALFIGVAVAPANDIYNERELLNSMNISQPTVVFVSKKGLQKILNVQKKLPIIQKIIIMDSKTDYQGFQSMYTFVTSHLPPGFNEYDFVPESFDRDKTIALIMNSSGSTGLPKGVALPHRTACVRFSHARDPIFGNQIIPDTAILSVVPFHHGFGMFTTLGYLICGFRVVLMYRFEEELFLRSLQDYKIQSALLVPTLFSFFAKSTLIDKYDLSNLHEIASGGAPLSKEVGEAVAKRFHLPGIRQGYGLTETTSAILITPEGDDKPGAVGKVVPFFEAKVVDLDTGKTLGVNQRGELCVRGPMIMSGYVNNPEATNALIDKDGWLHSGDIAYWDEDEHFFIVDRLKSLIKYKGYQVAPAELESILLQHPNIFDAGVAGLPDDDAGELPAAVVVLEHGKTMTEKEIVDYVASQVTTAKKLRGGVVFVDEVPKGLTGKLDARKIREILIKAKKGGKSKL
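Purified P. pyralis luciferase, 10 nM final, with Km-level 10 uM D-luciferin and 10 uM ATP in 50 mM Tris acetate pH 7.5, 10 mM Mg acetate, 0.01% Tween-20, 0.05% BSA; 6-point qHTS titration about 60 µM downward; luminescence read.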
Each line names hits and unclear results; the compound was inactive in the other large screens. In the library only some 9.2% were active in any assay of this set; here they are far more common. Calls follow the shape of the dose curve; as a rule, active = well fitted curve in the direction sought with a large enough effect; inconclusive = small, poorly fitted or top-dose-only effect, or another doubt; inactive = no such curve, though single readings can be large; an effect the other way counts as inactive or inconclusive.

O=C(CCl)Nc1cc(SCC(O)CO)cc([N+](=O)[O-])c1 (centres undefined)	ELG1 repair inh 3.3µM
CN=c1scc(C)n1/N=C/c1ccc(O)c(O)c1O	ELG1 repair inh inconclusive, ELG1 genotoxic inconclusive, FLuc counter 1.5µM
COc1ccc2nc(SCC(=O)Nc3ccc4c(c3)OCCO4)[nH]c2c1	ELG1 repair inh inconclusive, ELG1 genotoxic inconclusive, FLuc counter 13µM
Cc1csc(SCC(=O)Nc2nccs2)n1	ELG1 repair inh inconclusive (no result: SMN2 splice enh)
Cc1ccccc1C(=O)N1CCC(C(=O)Nc2ccc(S(=O)(=O)N3CCCCC3)cc2)CC1	ELG1 repair inh 15µM (no result: SMN2 splice enh)
Cc1cccc(-n2cc(CN(C)Cc3nccn3C)c(-c3cccc(F)c3)n2)c1	ELG1 repair inh inconclusive, FLuc counter inconclusive (no result: SMN2 splice enh)
Cc1cc(=O)[nH]c(N/N=C/c2cn(CCC#N)nc2-c2ccccc2)n1	FLuc counter 19µM
O=C1/C(=C\c2ccncc2)CCc2ccccc21	ELG1 repair inh inconclusive, FLuc counter 9.5µM (no result: SMN2 splice enh)
COC(=O)c1ccccc1NC(=O)c1cc2ccccc2o1	ELG1 repair inh inconclusive, NPC1 promoter act inconclusive, Rab9 prom act inconclusive, FLuc counter 13µM (no result: SMN2 splice enh)
CN(C(=O)c1ccc2c(c1)N(Cc1ccccc1F)C(=O)c1ccccc1S2(=O)=O)C1CCCCC1	none (no result: ELG1 repair inh, ELG1 genotoxic, NPC1 promoter act, Rab9 prom act)
COc1ccc(N=Cc2c(O)cc(C)oc2=O)cc1	FLuc counter 12µM
Cn1cnnc1SCC(=O)Nc1ccccc1	none
COc1ccc(OCC(=O)c2c(O)c3ccccc3oc2=O)cc1	FLuc counter 17µM (no result: SMN2 splice enh)
COCCn1c(C)cc(C(=O)CN2C(=O)NC3(CCCCCCC3)C2=O)c1C	ELG1 repair inh inconclusive, ELG1 genotoxic inconclusive, NPC1 promoter act 3.2µM, Rab9 prom act 4µM, SMN2 splice enh inconclusive, FLuc counter 15µM
COC(=O)CSc1nnc(CNS(=O)(=O)c2ccc(Cl)cc2)n1C	none
COc1ccccc1/C=C/C=N/NC(=O)c1cc(-c2ccc(C)o2)[nH]n1	ELG1 repair inh inconclusive, FLuc counter 15µM (no result: SMN2 splice enh)
COc1nc(C)ccc1-c1noc(-c2cccs2)n1	ELG1 repair inh inconclusive, ELG1 genotoxic inconclusive, NPC1 promoter act 0.562µM, Rab9 prom act 0.501µM, FLuc counter 1.51µM (no result: SMN2 splice enh)
C/C(=C\c1ccc(Br)cc1)C(=O)c1c(C)cc(C)[nH]c1=O	ELG1 repair inh 15µM (no result: SMN2 splice enh)
C=Cc1ccc2c(c1)N(C)C(=C)S2	none
COC(=O)C(=Cc1ccccc1[N+](=O)[O-])C(=O)OC	ELG1 repair inh 23µM (no result: SMN2 splice enh)
CC(C)c1ccc(Nc2ccc(C(=O)O)cc2[N+](=O)[O-])cc1	FLuc counter inconclusive (no result: SMN2 splice enh)
O=C(/C=C/c1ccccc1[N+](=O)[O-])OCC(=O)c1ccccc1	FLuc counter 24µM
O=C(O)CCSc1ncnc2sc(-c3ccccc3)cc12	FLuc counter 21.3µM (no result: SMN2 splice enh)
O=C(NCCCc1ccccc1)[C@@H]1Cc2ccccc2CN1	none (no result: SMN2 splice enh)
CC12CCC(C(=O)Nc3cc(Cl)ccc3Cl)(C(Br)C1=O)C2(C)C (centres undefined)	none
Cc1ccc(CSCC(=O)N/N=C/c2cccc(OC3CSC3)c2)cc1	ELG1 repair inh inconclusive
COc1ccccc1/C=C/C(=O)Nc1cccc(S(=O)(=O)NC2=NCCCCC2)c1	FLuc counter 19µM
Cc1cccc(COc2ccccc2C(=O)OCC(=O)N(C)c2c(N)n(Cc3ccccc3)c(=O)[nH]c2=O)c1	ELG1 repair inh 20.6µM (no result: SMN2 splice enh)
CC(C)Oc1ccc(C(=O)Nc2nnc3n2CCS3)cc1	FLuc counter 10.7µM (no result: ELG1 repair inh, ELG1 genotoxic, NPC1 promoter act, Rab9 prom act, SMN2 splice enh)
CCOC(=O)c1c(C)[nH]c(C(=O)N2CCN(C(=O)OCC)CC2)c1C	none (no result: SMN2 splice enh)
